The record followed here is PubChem BioAssay (NCATS).

The nature of test [1]: qHTS of pediatric cancer cell lines to identify multiple opportunities for drug repurposing: Primary screen for U-2 OS cells (AID 1347096). Further: nearly all actives have a fitted effect of over 50% in size. Put shortly: (§1)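 Cells (500-1,000/well) in growth media were settled 5 h at 37 degrees C, then given compounds for 48 h. Viability was read as CellTiter-Glo luminescence. Primary runs used MIPE at 11 points (0.78 nM-46 µM) and NPC at 8 points (0.59 nM-46 µM); follow-ups used 11 points.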
Background: qHTS replaces the single test concentration by a dilution series.

Test [2] can be described thus: qHTS of pediatric cancer cell lines to identify multiple opportunities for drug repurposing: Primary screen for Saos-2 cells (AID 1347097). Further: nearly all actives have a fitted effect of over 40% in size. Put shortly:
(§2)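 Luminescence from CellTiter-Glo served as readout of metabolically active cells after 48 h compound exposure. Titrations: MIPE 11-point, from 0.78 nM; NPC 8-point, from 0.59 nM (final). Concentration-response curves came straight from the primary screen.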

A short description of test [3]: qHTS of pediatric cancer cell lines to identify multiple opportunities for drug repurposing: Primary screen for NB1643 cells (AID 1347099). Further: nearly all actives have a fitted effect of over 50% in size. Put shortly:
as §2

The nature of test [4]: qHTS of pediatric cancer cell lines to identify multiple opportunities for drug repurposing: Primary screen for LAN-5 cells (AID 1347100). Put shortly: as §1
A short description of test [5]: qHTS of pediatric cancer cell lines to identify multiple opportunities for drug repurposing: Primary screen for BT-12 cells (AID 1347101). Further: nearly all actives have a fitted effect of over 25% in size. Put shortly:
(§3)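 Cells (500-1,000/well) rested 5 h, then received compounds for 48 h; metabolically active cells were measured by CellTiter-Glo luminescence. Final concentrations spanned up to 46 µM (MIPE, 11-point) or 0.59 nM-46 µM (NPC, 8-point) in primary screens, 11-point in follow-ups.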

Test [6] is described as follows: qHTS of pediatric cancer cell lines to identify multiple opportunities for drug repurposing: Primary screen for Rh18 cells (AID 1347102). Further: nearly all actives have a fitted effect of over 65% in size. Put shortly: as §1
Test [7] is described as follows: qHTS of pediatric cancer cell lines to identify multiple opportunities for drug repurposing: Primary screen for OHS-50 cells (AID 1347103). Further: nearly all actives have a fitted effect of over 40% in size. Put shortly:
as §3

Test [8] in a line: qHTS of pediatric cancer cell lines to identify multiple opportunities for drug repurposing: Primary screen for RD cells (AID 1347104). Further: nearly all actives have a fitted effect of over 55% in size. Put shortly: as §2
The nature of test [9]: qHTS of pediatric cancer cell lines to identify multiple opportunities for drug repurposing: Primary screen for MG 63 (6-TG R) cells (AID 1347105). Further: nearly all actives have a fitted effect of over 50% in size. Put shortly: as §2
A short description of test [10]: qHTS of pediatric cancer cell lines to identify multiple opportunities for drug repurposing: Primary screen for SK-N-SH cells (AID 1347098). Further: nearly all actives have a fitted effect of over 65% in size. Put shortly: as §3

Inconclusive results are not listed. Active and inactive are the calls of the source. The call rests on the fitted dose curve; in most records, active means well fitted curve in the direction sought with a large enough effect; inconclusive means small, poorly fitted or top-dose-only effect, or another doubt; inactive means no such curve, though single readings can be large; an effect the other way counts as inactive or inconclusive.
Potency means the concentration at half of the fitted maximal effect.

Consider `Nc1ccc(S(=O)(=O)Nc2ncccn2)cc1`, for which the Potency result in [1], in test [2], in test [3], in test [4], in test [5] and in test [6] was “inactive” each time. The Potency result in test [7], in test [8] and in [9] was “inactive” throughout.

For the molecule `COC(=O)C[C@](O)(CCCC(C)(C)O)C(=O)O[C@@H]1C(OC)=C[C@]23CCCN2CCc2cc4c(cc2[C@H]13)OCO4`, the Potency entry in test [1], in test [10], in [4], in test [5], in test [6] and in test [7] was “inactive” in each case. The Potency result in test [8] and in [9] was “inactive” in each case. Further, the Potency in [2] was 18.7 µM (active).

Consider `O=c1c2ccccc2nc2n1CCc1c-2[nH]c2ccccc12`, for which the Potency entry in test [1], in test [2], in test [3], in test [4], in [6] and in [7] was “inactive” in each case. Also, the Potency entry in test [8] and in test [9] was “inactive” each time.

In the case of `COc1c(OCCCN2CCOCC2)ccc2c3n(c(=NC(=O)c4cnc(N)nc4)nc12)CCN3`, the Potency entry in test [1] is “inactive”. The Potency in test [2] is 0.0512 µM (active); in [4] it was 0.407 µM (active); in test [6] it was 0.0812 µM (active); in [7], 0.0211 µM (active); in [8], 0.0724 µM (active); in [9], 0.0407 µM (active).

In the case of `c1cc(-c2cnn3cc(-c4ccc(OCCN5CCCCC5)cc4)cnc23)ccn1`, in test [1], the Potency entry is “inactive”. For the same molecule, the Potency in test [3] is 3.72 µM (active); in [4] it was 9.35 µM (active); in test [5] it was 24.3 µM (active); in test [6], 20.9 µM (active); in [8], 18.7 µM (active); in test [9], 18.7 µM (active).

In the case of `CN(C)Cc1c(C(=O)NCCOc2ccc(C(=O)NO)cc2)oc2ccccc12`, the Potency was 2.96 µM (active) in test [1]; 2.96 µM (active) in test [2]; 0.935 µM (active) in test [3]; 0.469 µM (active) in [4]; 0.59 µM (active) in test [6]; 1.87 µM (active) in test [8]. For the same molecule, the Potency in test [9] was 3.72 µM (active).

For the molecule `COc1cc(C(C)C)c2c(c1)S(=O)(=O)N(COc1cc(=O)n3cccc(OCCN4CCCCC4)c3n1)C2=O`, the Potency result in [1] and in test [9] was “inactive” in each case. In addition, the Potency is 26.4 µM (active) in test [2], 13.2 µM (active) in test [3] and 20.9 µM (active) in test [8].

As for `NC(=O)c1c(OCc2c(F)cc(Br)cc2F)nsc1NC(=O)NCCCCN1CCCC1`, the Potency entry in [1], in [2] and in test [3] was “inactive” each time. The Potency was 27.3 µM (active) in [5], 18.7 µM (active) in test [8] and 5.9 µM (active) in test [9].

With `Cc1ccc(S(=O)(=O)Nc2cc(Cl)ccc2C(=O)Nc2nc(-c3ccccc3)cs2)cc1`, the Potency result in test [1] and in [6] was “inactive” in each case. Also, the Potency was 14.8 µM (active) in [2]; 3.72 µM (active) in [3]; 9.35 µM (active) in [4]; 8.63 µM (active) in test [7]; 10.5 µM (active) in [8]; 9.35 µM (active) in [9].

`CS(=O)(=O)c1ccc(-c2cnc(N)c(C(=O)Nc3ccccc3)n2)cc1`: the Potency result in test [1], in test [2], in test [3], in [5], in test [6] and in [8] was “inactive” each time. Moreover, the Potency result in test [9] was “inactive”.

As for `O=C(O)C1(Cc2cccc(Nc3nccs3)n2)CCC(Oc2cccc(Cl)c2F)CC1` (stereo unspecified), the Potency result in test [1], in test [3] and in test [8] was “inactive” in each case. Also, the figures for the Potency in [2] and in [9] were 14.8 µM (active) and 18.7 µM (active), respectively.

With `Cn1c(CNc2ccc(C(=N)N)cc2)nc2cc(C(=O)N(CCC(=O)O)c3ccccn3)ccc21`, the Potency entry in [1], in test [2], in test [4], in test [5], in test [6] and in test [7] was “inactive” in each case. In test [8], the Potency result was “inactive”.

Regarding `CC(C)(C)c1cc(C(C)(C)C)c(NC(=O)c2c[nH]c3ccccc3c2=O)cc1O`, the Potency entry in test [1], in [10], in test [3], in test [4], in [5] and in test [6] was “inactive” in each case. Further, the Potency entry in test [8] and in test [9] was “inactive” each time.

For the molecule `Nc1cccc(-c2cc3c(Oc4cccc(O)c4)ncnc3[nH]2)c1`, in test [1], the Potency result was “inactive”. Also, the Potency in [2] was 1.87 µM (active); in test [3] it was 20.9 µM (active); in test [4], 11.8 µM (active); in test [6], 11.8 µM (active); in [8], 9.35 µM (active).

With `CC1=C(CO)C(=O)O[C@@H]([C@@H](C)[C@H]2CC[C@H]3[C@@H]4C[C@H]5O[C@]56[C@@H](O)C=CC(=O)[C@]6(C)[C@@H]4CC[C@]23C)C1`, the Potency result in test [1] was “inactive”. Further, the Potency was 3.41 µM (active) in test [10]; 0.132 µM (active) in [3]; 0.187 µM (active) in test [4]; 2.64 µM (active) in [6]; 4.85 µM (active) in test [7]; 0.418 µM (active) in [8]. For the same molecule, in [9], the Potency is 0.743 µM (active).

As to `O=C(C=Cc1cccnc1)NCCCCC1CCN(C(=O)c2ccccc2)CC1`, the values for the Potency in [1] and in test [10] were 0.118 µM (active) and 0.482 µM (active), respectively.

As for `N#Cc1c(O)c2c(-c3ccc(-c4ccccc4O)cc3)csc2[nH]c1=O`, the Potency entry in test [1], in test [2], in test [4], in test [6], in [7] and in test [8] was “inactive” each time. Further, in test [9], the Potency entry was “inactive”.
